We go through five compounds from PubChem BioAssay (NCATS).

Unmarked numbers belong to inactive results. Inconclusive results are not listed. Calls of active or inactive are those of the source. Calls follow the shape of the dose curve; as a rule, active = well fitted curve in the direction sought with a large enough effect; inconclusive = small, poorly fitted or top-dose-only effect, or another doubt; inactive = no such curve, though single readings can be large; an effect the other way counts as inactive or inconclusive.

The subject of experiment [1] is Zika virus NS2B-NS3 protease (linked construct). Kind of experiment: Primary screen NINDS Rhodamine qHTS for Zika virus inhibitors (AID 1347160). Also: nearly all actives have a fitted effect of over 55% in size. In a few lines: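 Each compound, titrated, sat 15 min with 25 nM linked protease before 1.5 microM Rhodamine110 substrate went in. Fluorescence gain over the next 15 min, in pH 8.0 Tris with Tween 20, gave Hill-fitted curves.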
For orientation: In qHTS, concentration-response curves come from the screen itself.

Experiment [2] concerns the target Calcium and integrin-binding protein 1 (Homo sapiens) (UniProt Q99828). Briefly: Primary qHTS for Identification of Calcium Integrin Binding Protein 1 (CIB1) Competitor (AID 1508620).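 Also: GST tagged CIB1 binding a fluorescein labelled alphaIIb integrin peptide tracer; top concentration of the series differs between compounds; % is scaled to controls: 0 for no effect and ±100 for the full control effect.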 In outline: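 Fluorescence polarization competition: CIB1-GST (1 uM final) preincubated with compound 15 min at room temperature, then FITC-labeled alphaIIb peptide (100 nM final) added for another 15 min. Polarization read at Ex 480/Em 540.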

Experiment [3] deals with Glutathione peroxidase 1 (Homo sapiens) (UniProt P07203). Kind of experiment: Primary qHTS Assay for Inhibitors of Recombinant Selenoprotein Glutathione Peroxidase 1 (GPX1) (AID 1845191). Also: nearly all actives have a fitted effect of over 65% in size. In outline:
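GPX1 10 nM, GR 100 nM, GSH 1 mM, NADPH 0.5 mM, CHP 0.5 mM (final). 30-min cpd preincubation, RT. Ex340/Em450 read t=0, t=15 min.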

The target in experiment [4] is Phospholipid hydroperoxide glutathione peroxidase GPX4 (Homo sapiens) (UniProt P36969). Briefly: Primary qHTS Assay for Inhibitors of Recombinant Selenoprotein Glutathione Peroxidase 4 (GPX4) (AID 1845192). Also: % is scaled to controls: 0 for no effect and ±100 for the full control effect; nearly all actives have a fitted effect of over 65% in size. In outline: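 qHTS, GR-coupled: GPX4 200 nM + cpd 30 min RT → GSH 1 mM, NADPH 0.5 mM, GR 100 nM → CHP 0.5 mM start; fluor 340/450 at t0 and t15 min; no-enzyme wells as control.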

The target in experiment [5] is Luciferin 4-monooxygenase (Photinus pyralis) (UniProt P08659). Kind of experiment: Primary firefly luciferase (FLuc) qHTS assay for identification of artifact compounds. (AID 1845220). Also: nearly all actives have a fitted effect of over 60% in size. To be noted: outcome: dose series up to 54.1 µM unless noted. In a few lines:
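In this counter-screen for luciferase artifacts, test compounds met substrate (10 uM each luciferin and ATP) before 10 nM enzyme started the reaction. Light output was measured 5 min later.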

Experiment [6] is described as follows: Primary fluorescence-based thiol-reactive (MSTI) qHTS assay for identification of artifact compounds. (AID 1845221).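 Also: thiol-reactive compounds lower the probe fluorescence signal; nearly all actives have a fitted effect of over 65% in size.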 In outline: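 Curve-fitted percent inhibition (4-parameter Hill) derived from fluorescence, Ex 525/Em 598 nm, scaled with Acetyl-MSTI and MSTI; 1 h incubation at room temperature.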
The subject of experiment [7] is Nanoluciferase (engineered Oplophorus gracilirostris luciferase). Kind of experiment: Primary Nanoluciferase (NLuc) qHTS assay for identification of artifact compounds. (AID 1845222).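 Also: NLuc secreted into diluted conditioned medium of S16 cells.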 In a few lines:
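Using secreted nanoluciferase in S16 culture medium (0.22 um filtered, 1:55 dilution), compounds were preincubated 15 min at RT. Signal was generated with Nano-Glo reagent (1:100) over 5 min.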

Experiment [8] is described as follows: Primary redox qHTS assay for identification of artifact compounds. (AID 1845223).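 Also: 0% = DMSO and 100% = reference compound.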 In a few lines:
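Redox-cycling detection via DTT (250 uM final) oxidation coupled to Amplex Red (25 uM)/HRP (250 mU/mL) in HBSS. 15 min preincubation plus 30 min after DTT, room temperature. Ex/Em 525/598 nm; 4-parameter Hill fit against DMSO and 10 uM DA3003.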

Experiment [9] has as its system CASKI. Kind of experiment: Primary qHTS to identify gynecologic anti-cancer compounds using libraries of approved drugs and bioactive compounds (AID 1345084). Also: nearly all actives have a fitted effect of over 55% in size. Also: potency is read from the fitted curve at half-maximal effect. As to activity change, negative = cytotoxicity: % is scaled to controls: 0 for no effect and ±100 for the full control effect. To be noted: Gynecologic cancer cell panel viability, ATPlite luminescence, 48 h; series mostly up to 57.5 µM. In outline: (§1)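 Cytotoxicity screen measuring ATP content by luciferase luminescence. Each compound is applied at five concentrations for 48 h at 37 C with 5% CO2.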

Experiment [10] deals with JEG-3. The experiment is described as above. To be noted: Gynecologic cancer cell panel viability, ATPlite luminescence, 48 h; series mostly up to 57.5 µM. In outline:
as §1

The subject of experiment [11] is HaCat. Briefly: Cytotoxic Profiling of Annotated Libraries Using Quantitative High-Throughput Screening (AID 1296008). Also: nearly all actives have a fitted effect of over 60% in size. As to max response: % is scaled to controls: 0 for no effect and ±100 for the full control effect. To be noted: Five cell lines viability, CellTiter-Glo ATP luminescence, 48-72 h; max response: active compounds read low. In outline: (§2)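 Compounds were pin-transferred onto cells and incubated 48 or 72 hr at 37 degree Celsius, 95% humidity. CellTiter-Glo was added, plates sat 10 min at room temperature, then ATP-coupled luminescence was imaged as the viability read-out.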
(Cellular ATP, detected with luciferase, serves as a proxy for viable cell number.)

In experiment [12] the test system is NIH3T3. The description is as above. To be noted: Five cell lines viability, CellTiter-Glo ATP luminescence, 48-72 h; max response: active compounds read low. In a few lines:
as §2

Experiment [13] deals with C33A. Briefly: Primary qHTS to identify gynecologic anti-cancer compounds using libraries of approved drugs and bioactive compounds (AID 1345084). Also: nearly all actives have a fitted effect of over 55% in size. Also: potency is read from the fitted curve at half-maximal effect. As to activity change, negative = cytotoxicity: % is scaled to controls: 0 for no effect and ±100 for the full control effect. To be noted: Gynecologic cancer cell panel viability, ATPlite luminescence, 48 h; series mostly up to 57.5 µM. In a few lines:
as §1

Experiment [14] deals with CAOV3. The description is as above. To be noted: Gynecologic cancer cell panel viability, ATPlite luminescence, 48 h; series mostly up to 57.5 µM. In a few lines:
as §1

In experiment [15] the test system is Es-2. The description is as above. To be noted: Gynecologic cancer cell panel viability, ATPlite luminescence, 48 h; series mostly up to 57.5 µM. In a few lines:
as §1

Experiment [16] has as its system Hek293T. The experiment is described as above. To be noted: Gynecologic cancer cell panel viability, ATPlite luminescence, 48 h, control line for the selectivity index; series mostly up to 57.5 µM. In a few lines:
as §1

For experiment [17], the system named is OV90. The description is as above. To be noted: Gynecologic cancer cell panel viability, ATPlite luminescence, 48 h; series mostly up to 57.5 µM. In a few lines:
as §1

The test system of experiment [18] is PA-1. The description is as above. To be noted: Gynecologic cancer cell panel viability, ATPlite luminescence, 48 h; series mostly up to 57.5 µM. In a few lines:
as §1

The test system of experiment [19] is Tov-21-G. The experiment is described as above. To be noted: Gynecologic cancer cell panel viability, ATPlite luminescence, 48 h; series mostly up to 57.5 µM. In a few lines: as §1
The subject of experiment [20] is Tov112D. The experiment is described as above. To be noted: Gynecologic cancer cell panel viability, ATPlite luminescence, 48 h; series mostly up to 57.5 µM. In a few lines: as §1

Chain of Glutathione peroxidase 1 (Homo sapiens) (P07203 whole entry, looked up): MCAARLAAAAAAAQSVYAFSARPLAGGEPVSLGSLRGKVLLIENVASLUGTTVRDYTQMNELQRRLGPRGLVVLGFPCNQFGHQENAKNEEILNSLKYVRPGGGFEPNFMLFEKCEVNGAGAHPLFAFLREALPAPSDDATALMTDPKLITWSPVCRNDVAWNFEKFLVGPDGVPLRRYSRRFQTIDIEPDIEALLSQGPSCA
Chain of Phospholipid hydroperoxide glutathione peroxidase GPX4 (Homo sapiens) (P36969 whole entry, looked up): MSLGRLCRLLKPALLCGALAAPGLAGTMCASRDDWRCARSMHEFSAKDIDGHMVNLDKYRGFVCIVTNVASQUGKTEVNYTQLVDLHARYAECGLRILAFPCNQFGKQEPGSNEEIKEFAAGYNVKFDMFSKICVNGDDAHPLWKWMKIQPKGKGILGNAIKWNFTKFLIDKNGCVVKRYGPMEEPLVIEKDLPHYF
Chain of Calcium and integrin-binding protein 1 (Homo sapiens) (Q99828 whole entry, looked up): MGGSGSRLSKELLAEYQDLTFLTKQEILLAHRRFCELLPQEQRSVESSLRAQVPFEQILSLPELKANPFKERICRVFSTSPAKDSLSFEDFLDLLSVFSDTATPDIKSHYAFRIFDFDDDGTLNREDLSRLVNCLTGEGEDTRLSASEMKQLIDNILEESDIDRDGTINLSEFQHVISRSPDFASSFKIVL

For `CC[C@@H](C)[C@H]1C(=O)O[C@H](C(C)C)C(=O)N(C)[C@@H](C(C)C)C(=O)O[C@H](C(C)C)C(=O)N(C)[C@@H](C(C)C)C(=O)O[C@H](C(C)C)C(=O)N1C`, the Potency result in [1], in [2], in [3], in experiment [4], in experiment [6] and in [7] was “inactive” throughout. Besides, the Potency result in experiment [8], in experiment [9] and in [10] was “inactive” each time. The result in experiment [5] was inactive.

Turning to `C[C@H]1CC[C@@H]2[C@@H](C)[C@H]3[C@H](C[C@H]4[C@@H]5CC=C6CC(O[C@@H]7O[C@H](CO)[C@@H](O)[C@H](O[C@@H]8O[C@H](CO)[C@@H](O)[C@H](O)[C@H]8O)[C@@H]7O[C@@H]7O[C@@H](C)[C@H](O)[C@@H](O)[C@H]7O)CC[C@]6(C)[C@H]5CC[C@]34C)N2C1` (stereo partly drawn), the Potency entry in experiment [1], in [2], in [3] and in experiment [4] was “inactive” in each case. Further, the outcome in experiment [5] was “inactive [at 11.6 µM]”. In addition, in [6], the activity change, negative = thiol reactive was 134% [at 11.5 µM]. Besides, the activity, negative = inhibition in [7] was -0.992% [at 11.6 µM]. In addition, the max response in [11] is -13.1%. Moreover, in [12], the compound was called inactive. For the same compound, the activity change, negative = cytotoxicity is -12.6% [at 11.6 µM] in experiment [13]; 17.5% [at 11.6 µM] in experiment [14]; 0.984% [at 11.6 µM] in experiment [9]; -2.66% [at 11.6 µM] in experiment [15]; 11.3% [at 11.6 µM] in experiment [16]; -0.31% [at 11.6 µM] in [10]. Moreover, the activity change, negative = cytotoxicity in [17] is -5.29% [at 11.6 µM]; in experiment [18] it was 7.63% [at 11.6 µM]; in experiment [19] it was -1.56% [at 11.6 µM]; in experiment [20], 5.33% [at 11.6 µM].

For the compound `COc1ccc(CCNCc2ccc(OC)c3ccccc23)cc1`, the Potency entry in experiment [1], in experiment [2], in [3], in [4], in experiment [7] and in experiment [8] was “inactive” each time. Moreover, the Potency result in [13], in experiment [14], in [9], in experiment [15], in experiment [16] and in [17] was “inactive” each time. In addition, the Potency entry in experiment [18], in [19] and in experiment [20] was “inactive” throughout. Moreover, the outcome in [5] was inactive. The max response in experiment [12] was -21.8%.

As to `CO[C@H]1C[C@H](O[C@H]2CC[C@]3(CO)[C@H]4CC[C@]5(C)[C@@H](C6=CC(=O)OC6)CC[C@]5(O)[C@@H]4CC[C@]3(O)C2)O[C@H](C)[C@H]1O`, the Potency entry in [1], in experiment [2], in experiment [4], in [6], in experiment [7] and in experiment [8] was “inactive” in each case. For the same compound, the compound was classed as inactive in experiment [5]. Also, the max response in experiment [12] is 1.22%. The Potency in experiment [13] is 0.0891 µM (active); in experiment [14] it was 0.355 µM (active); in experiment [9], 0.891 µM (active); in experiment [15], 0.199 µM (active); in experiment [16], 0.224 µM (active); in [17], 1 µM (active). The Potency is 0.112 µM (active) in experiment [18], 0.141 µM (active) in [19] and 0.0316 µM (active) in experiment [20].

For the compound `O=C1CN=C(c2ccccc2Cl)c2cc(Br)ccc2N1`, the Potency entry in experiment [1], in experiment [2], in [3], in [4], in experiment [6] and in experiment [7] was “inactive” in each case. For the same compound, the Potency result in experiment [8], in experiment [13], in [14], in experiment [9], in experiment [15] and in experiment [16] was “inactive” in each case. For the same compound, the Potency result in experiment [10], in [17], in [18], in experiment [19] and in experiment [20] was “inactive” in each case. The call in experiment [5] and in experiment [12] was inactive. In addition, the max response in experiment [11] was -40.1%.
